# Data as given in the supplement of paper PMC6555819.
# Tests used:
# Test in all cases: PBM binding z-score (relative to random genomic background probes); higher = stronger binding; sequences stand for … in GC…GCGATTGACAGCGTAGAATGAAGG
# [1] = test system: RARb homodimer (NR concentration 270 nM)
# In short: (§1)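 Custom Agilent 4×180K protein-binding microarrays carried double-stranded probes. Their 34-nt variable regions held direct-repeat seeds, single-nucleotide variants, half-site ablations and random human genomic background sequences. Arrays were incubated 1 h with ligand-free nuclear receptor dimers in PBS pH 7.4, 2% milk, 0.02% Triton X-100, 1 mM DTT, 0.2 mg/mL BSA and 0.4 mg/ml salmon testes DNA. Antibodies against each partner (one per run) detected binding, and scanned fluorescence was regression-normalized. Binding z-scores use random background probes as reference.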
# [2] = test system: RARg:RXRa (NR concentration 270 nM, RXRa partner concentration 90 nM)
# In short: as §1
# [3] = test system: RARg homodimer (NR concentration 270 nM)
# In short: as §1
# [4] = test system: RXRa DBDmut IVT, anti-RXR (DBD mutation: RXRa K156A/R161A, NR concentration 90 nM)
# In short: as §1
# [5] = test system: RXRa homodimer (NR concentration 180 nM)
# In short: as §1
# [6] = test system: THRa:RXRa (NR concentration 90 nM, RXRa partner concentration 90 nM)
# In short: as §1
# [7] = test system: THRa homodimer (NR concentration 90 nM)
# In short: as §1
# [8] = test system: VDR homodimer (NR concentration 270 nM)
# In short: as §1
Sequence,PBM binding z-score [1],PBM binding z-score [2],PBM binding z-score [3],PBM binding z-score [4],PBM binding z-score [5],PBM binding z-score [6],PBM binding z-score [7],PBM binding z-score [8]
CCGACTGGGGCATAAGGTTACCATCAGCCAGCCC,1.72,1.41,1,-0.242,1.03,1.98,1.33,-0.0619
ATATGTAGGTTATCGGGTCATTCGGTTTGCGCAT,2.88,3.2,2.3,1.52,3.53,3.28,2.94,4.19
TCTCGTAGGACACGAAAGGTCAGAGCTCGACATC,4.53,4.69,5.29,1.16,4.44,3.28,0.778,0.852
CAAACTAGGTCAAGGTCAAAGGCGGTTTGTGCCA,5.02,6.14,6.63,3.02,5.77,4.38,3.55,3.92
GGCACGAGGGCAAAGTTGATAGCATCTGTCGACG,1.26,2.26,1.99,2.39,2.19,1.33,-0.552,1.29
AGAATGAGGTTACCATAGATCAGGGAAACGCTTG,0.58,1.89,1.72,1.13,2.38,2.59,0.611,0.117
AGTCAAAGTTCAGGACGTGGTAACGTAAAGCACG,3.13,4.04,4.85,2.76,2.67,2.37,0.614,1.49
CCTAGCAGGCCAGGGTTACTCAAGCATTTCGCTT,0.0028,-0.0642,-0.141,-0.596,0.113,0.382,-0.445,-0.788
CCAACTGGGCCACGAAAGGTCATTGATTCAGTGA,4.65,4.7,4.65,0.781,5.13,3.69,0.917,2.32
CAAACTAGGTCAAGGTCAATGTCGGTTTGTGCCA,5.09,5.85,6.81,2.94,5.18,4.41,3.82,4.11
GCGAGTTGGTCAGTAAAAGGTCACACACCGGTCG,5.05,5.52,4.95,1.34,5.54,3.47,1.74,2.27
TCTCGGAGGACCCGAAGGTCAGAGCTTTCCAGAG,2.83,2.16,1.76,-0.207,1.82,1.62,-0.184,-0.145
CCTACTGGGCCAAGGTCAATGATCAGTCAAAGCA,3.38,3.51,3.62,0.404,3.12,3.18,1.77,1.61
TAGCCTAGGTCATTCAGGGGCCAGTAAAGAAAGC,3.38,6.24,4.69,1.5,3.27,3.63,0.491,1.24
GATACAGGGTCAAGGCTAGAGTACGCGTATTGAT,3.75,5.53,5.01,2.4,5.93,3.52,1.23,2.36
AATACAGGGTCATCGTAGCCCAGAGTACGCACAG,3.25,5.57,4.42,3.46,6.57,3.69,1.34,3.87
CAAACTAGGTTAAGGTCAAAGTCGGTTTGTGCCA,4.49,5.11,4.99,2.74,5.29,4.54,5.29,4.48
ACAGACAGGTGTGTGAAGGTAACTCAGCTGGACG,-0.271,-0.0907,-0.134,-0.313,0.0111,-0.0622,-0.902,-0.49
TCGAGTAGGTTAGTAGGGGCATTCAGCCAACATA,0.576,0.0411,-0.0163,0.422,0.366,0.542,0.108,0.677
AGTCAAAGTTCACTATGTAACGTAAGATTCAGCT,3.66,4.55,5.44,4.2,3.68,1.36,-0.244,3.86
CTCGAAAGGTCCGTTGAGGTGAGTATACGGATAA,0.529,0.513,0.708,0.119,0.313,4.14,0.988,0.885
ACTATTAGTTGAGACGAGGTCAACCGATAGGTTG,4.05,3.81,3.37,1.57,4.82,4.73,3.82,3.21
TCTTGTAGATCAAGCATGTTAAGAAAGCCTGAGT,-0.365,-0.147,-0.0954,0.943,0.122,-0.0977,-0.856,0.128
TCTAACAGGCCAGAGGGTCACTCAAGAGGTACGG,3.05,2.78,2.14,1,2.88,1.71,-0.107,0.997
TCTATTTGGTCACGGAGGTCACACACGACGGGTA,4.61,4.91,5.19,1.87,5.34,3.82,3.38,3.22
CGAACTAGGTCATCCAGGACAGTGCATACATTGA,3.21,4.04,4.52,2.45,2.88,3.65,2.06,2.29
CATACAGTGTCAGCTAGGCCAGAGTAGGGACGGC,0.245,0.397,0.832,-0.017,0.0865,0.027,0.00703,-0.455
TATACAGGGTCAAAGGCCAGGGTACGAATGTCGA,3.71,5.77,5.14,2.73,7.42,3.73,1.2,3.31
